According to PubChem BioAssay AID2726 (Broad Institute, 2010):
Some of the results follow. Unmarked numbers belong to inactive results.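 The calls were made as follows: active = every replicate shows growth inhibition above 50%; inconclusive = at least half, but not all, replicates pass that cutoff; inactive = fewer than half of replicates pass it.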

Assay: Vibrio harveyi growth inhibition, confirmation, counter-screen for AI-2 quorum sensing project, JMH597 strain, OD600 absorbance (AID 2726)
Details: 9 h, at 7.5 µM, stronger effect = higher value, lacks LuxN and CqsS sensors
O=C(Cn1cnc2ccccc2c1=O)Nc1cccc(S(=O)(=O)N2CCCCC2)c1 gave a growth inhibition of 22.5%.
S=C(NCc1ccc(Cl)cc1)NC1CCCCC1 showed a growth inhibition of 11.3%.
Work on Cc1ccc(Cc2nc(-c3cccc(C)c3)no2)cc1 yielded a growth inhibition of 30.5%.
CC(C)(C)c1ccc(OC2=CS(=O)(=O)c3ccccc32)cc1 gave a growth inhibition of 31.5%.
Cc1nn(CC(=O)Nc2ccc(F)cc2)c(=O)c2ccccc12 showed a growth inhibition of 2.73%.
O=C1COc2ccc(S(=O)(=O)Nc3ccc(OC(F)(F)F)cc3)cc2N1 showed a growth inhibition of 41.4%.
In the case of Cc1ccc(Oc2cnn(-c3ccccc3)c(=O)c2Br)cc1, the growth inhibition is reported as -6.12%.
Compound Cc1cc(C(=O)OCC(=O)Nc2ccc(F)c(F)c2)c(C)o1 has a growth inhibition of 2.76%.
For CC(=O)c1cccc(OCc2cc(C(=O)NC(C)Cc3cccnc3)no2)c1 (configuration not stated), the growth inhibition was 1.63%.
In the case of CCOc1ccc(/C=N/NC(N)=S)cc1, the growth inhibition is reported as 8.81%.
COC(=O)c1ccc(SCc2ccccc2)nc1 gave a growth inhibition of 13.9%.
Compound CC(CNc1ccc([N+](=O)[O-])cc1)NC(=O)c1ccccc1Br (configuration not stated) has a growth inhibition of 16.7%.
For Cc1cccc(CSc2ccc(-c3cccs3)nn2)c1, the growth inhibition was 18.7%.
Cc1ccc(NS(=O)(=O)c2ccc3c(c2)NC(=O)CO3)cc1 showed a growth inhibition of -1.97%.
O=C(c1cc(-c2cccc(O)c2)on1)N1CCc2ccccc2C1 showed a growth inhibition of 14.2%.
Compound N/C(=N\OC(=O)CCc1ccccc1)c1cccnc1 has a growth inhibition of 3.39%.
In the case of Cc1ccsc1C(=O)OCC(=O)c1cc2ccccc2o1, the growth inhibition is reported as 32.2%.
